Data from PubChem BioAssay (Tox21).
Results filed as inconclusive are left out. Active and inactive are the calls of the source. Unless noted, calls come from the whole dose curve; as a rule, active = well fitted curve in the direction sought with a large enough effect in the repeat runs; inconclusive = weak or mixed curves; inactive = no such curve, though single readings can be large; an effect the other way counts as inactive or inconclusive.

Experiments:
[1] = qHTS assay for small molecule agonists of the p53 signaling pathway (AID 651631; calls by dose curve; note: nearly all actives have a fitted effect of over 15% in size)
Summary of the method: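 Testing took place in human colorectal HCT-116 cells with stable p53RE-driven beta-lactamase. After 16 h of compound exposure at 37 °C, a FRET substrate was added and fluorescence recorded 2 h later.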

[2] = qHTS assay for small molecule agonists of the p53 signaling pathway - cell viability (AID 651633; calls by dose curve; note: series mostly up to about 83 µM; nearly all actives have a fitted effect of over 30% in size)
Summary of the method: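 p53RE-bla cells were treated with compound for 16 hours at 37 C. Cytotoxicity was then measured as CellTiter-Glo luminescence after 30 min at room temperature.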

[3] = qHTS assay for small molecules that induce genotoxicity in human embryonic kidney cells expressing luciferase-tagged ATAD5 - cell viability (AID 651634; calls by dose curve; note: nearly all actives have a fitted effect of over 25% in size)
Summary of the method: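 15.5 hr compound or vehicle exposure of HEK293T cells expressing luciferase-tagged ATAD5 at 37C; live-cell protease activity is read by fluorescence after 30 min of CellTiter-Fluor.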

[4] = qHTS assay for small molecule disruptors of the mitochondrial membrane potential - cell viability (AID 720634; calls by dose curve;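 note: human HepG2 liver cancer cells; series mostly up to about 83 µM; nearly all actives have a fitted effect of over 20% in size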)
Summary of the method: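 In this qHTS format, HepG2 cells plated overnight were pinned with compound, incubated 1 hr, and assayed for ATP luminescence with CellTiter-Glo after m-MPI dye addition.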

[5] = qHTS assay for small molecule disruptors of the mitochondrial membrane potential (AID 720635)
Summary of the method: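 HepG2 cells exposed to compound 1 hr at 37C, then Mito-MPS dye 30 min. Ratio read of aggregate (540/590 nm) versus monomer (490/535 nm) fluorescence.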

[6] = qHTS assay to test for compound auto fluorescence at 590 nm (red) in HepG2 cells (AID 720674)
Summary of the method: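 Fluorescence at 590 nm emission following 540 nm excitation was recorded from HepG2 wells one hour after compound transfer, with DMSO-only wells as vehicle and Rose Bengal sodium equivalency as the scale.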

[7] = qHTS assay to test for compound auto fluorescence at 535 nm (green) in HepG2 cells (AID 720675)
[8] = qHTS assay to test for compound auto fluorescence at 460 nm (blue) in HEK293 cells (AID 720678)
Summary of the method: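 Auto fluorescence in the blue band was quantified as triamterene equivalency. HEK293 cells were seeded at 2,000/well, dosed after a 4-5 hr attachment, and kept overnight at 37C before the 405/460 nm reading.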

[9] = qHTS assay to test for compound auto fluorescence at 590 nm (red) in HEK293 cells (AID 720679)
Summary of the method: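 Autofluorescence equivalency to Rose Bengal sodium, 540/590nm, in HEK293 cells exposed overnight to 23 nL compound per well.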

[10] = qHTS assay to test for compound auto fluorescence at 535 nm (green) in HEK293 cells (AID 720680)
[11] = qHTS assay to test for compound auto fluorescence at 460 nm (blue) in HEK293 cell free culture (AID 720681)
Summary of the method: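 Compounds were added to cell-free DMEM with 10% FBS and fluorescence read directly. The blue channel used 405 nm excitation and 460 nm emission, with triamterene as the reference fluorophore.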

[12] = qHTS assay to test for compound auto fluorescence at 535 nm (green) in HEK293 cell free culture (AID 720682)
Summary of the method: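 DMEM + 10% FBS, cell-free; cpd or DMSO pinned in; Ex485/Em535 read; output as fluorescein-equivalent signal.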

[13] = qHTS assay to test for compound auto fluorescence at 590 nm (red) in HEK293 cell free culture (AID 720683)
Summary of the method: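 Cell-free wells of DMEM with 10% FBS received compound, and intrinsic fluorescence was read at excitation/emission 540/590 nm. Values expressed as equivalence to Rose Bengal sodium.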

[14] = qHTS assay to test for compound auto fluorescence at 590 nm (red) in HepG2 cell free culture (AID 720684)
Summary of the method: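 Rose Bengal sodium served as the reference for red signal. Test compounds were dispensed into serum-containing MEM (10% FBS) without cells, and plates were read at 540/590 nm.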

[15] = qHTS assay to test for compound auto fluorescence at 460 nm (blue) in HepG2 cell free culture (AID 720685)
Summary of the method: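 Cell-free plates of MEM plus 10% FBS received 23 nL compound or DMSO vehicle; blue-channel (405/460 nm) intensity scored against triamterene as reference fluorophore.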

[16] = qHTS assay to test for compound auto fluorescence at 535 nm (green) in HepG2 cell free culture (AID 720686)
[17] = qHTS assay to test for compound auto fluorescence at 460 nm (blue) in HepG2 cells (AID 720687)
Summary of the method: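 HepG2 cells in MEM with 10% FBS, attached overnight at 37 C, were exposed to compound or DMSO for 1 hr at 37 C, 5% CO2. Blue fluorescence was read at 405/460 nm, with triamterene as reference fluorophore.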

[18] = target: Glucocorticoid receptor (Homo sapiens) (UniProt P04150); assay: qHTS assay to identify small molecule agonists of the glucocorticoid receptor (GR) signaling pathway (AID 720691; active = well fitted activation curve with a large enough effect in the signal ratio in the repeat runs, not every such curve was filed as active; the % refers to the signal ratio)
Glucocorticoid receptor (Homo sapiens), sequence (P04150 whole entry, looked up): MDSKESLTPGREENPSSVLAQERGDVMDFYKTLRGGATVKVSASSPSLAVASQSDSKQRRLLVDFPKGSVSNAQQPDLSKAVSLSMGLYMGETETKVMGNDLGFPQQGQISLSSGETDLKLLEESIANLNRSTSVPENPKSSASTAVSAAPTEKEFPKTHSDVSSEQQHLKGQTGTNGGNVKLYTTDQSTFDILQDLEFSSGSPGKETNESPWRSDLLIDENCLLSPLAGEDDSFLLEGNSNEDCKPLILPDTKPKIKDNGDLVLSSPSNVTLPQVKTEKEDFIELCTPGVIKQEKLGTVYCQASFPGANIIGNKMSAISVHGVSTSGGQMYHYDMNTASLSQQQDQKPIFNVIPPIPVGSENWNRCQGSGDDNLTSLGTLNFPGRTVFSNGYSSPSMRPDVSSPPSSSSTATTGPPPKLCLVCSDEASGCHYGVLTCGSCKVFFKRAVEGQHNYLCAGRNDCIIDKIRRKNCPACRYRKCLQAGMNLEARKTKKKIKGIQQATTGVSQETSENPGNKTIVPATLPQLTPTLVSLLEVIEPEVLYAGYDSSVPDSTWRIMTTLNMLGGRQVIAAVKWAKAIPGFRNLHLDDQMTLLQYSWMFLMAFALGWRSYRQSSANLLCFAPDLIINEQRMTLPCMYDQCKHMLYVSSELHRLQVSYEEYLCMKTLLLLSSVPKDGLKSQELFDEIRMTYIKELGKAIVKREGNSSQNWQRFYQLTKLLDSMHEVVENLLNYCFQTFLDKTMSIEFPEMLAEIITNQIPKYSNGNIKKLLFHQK
Summary of the method: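 Measures GR pathway activation through a GRE-beta-lactamase reporter stably integrated in HeLa cells, with 18 h compound treatment at 37 C and fluorescence detection using a FRET substrate.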

[19] = target: Glucocorticoid receptor (Homo sapiens) (UniProt P04150); assay: qHTS assay to identify small molecule antagonists of the glucocorticoid receptor (GR) signaling pathway (AID 720692; active = well fitted inhibition curve with a large enough effect in the signal ratio in the repeat runs, not every such curve was filed as active; the % refers to the signal ratio)
Summary of the method: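 Tox21 10K library screened in concentration-response for blockade of dexamethasone (5 nM final)-induced GRE-bla reporter activity in HeLa cells; 18 h treatment, fluorescence read.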
% is set by controls: 0 for no effect and ±100 for the full control effect.

COC(OC)C(C)c1ccccc1 (configuration not stated)
inactive: outcome [1] | outcome [2] | Potency [3] | outcome [4] | Potency [5] | outcome [6] | outcome [7] | outcome [8] | outcome [9] | outcome [10] | outcome [11] | outcome [12] | outcome [13] | outcome [14] | outcome [15] | outcome [16] | outcome [17] | Potency [18] | outcome [19]

CC(C)SCc1ccco1
inactive: outcome [1] | outcome [2] | Potency [3] | outcome [4] | outcome [6] | outcome [7] | outcome [8] | outcome [9] | outcome [10] | outcome [11] | outcome [13] | outcome [14] | outcome [15] | outcome [16] | outcome [17]

F[Si-2](F)(F)(F)(F)F
inactive: outcome [1] | outcome [2] | Potency [3] | outcome [4] | outcome [6] | outcome [7] | outcome [8] | outcome [9] | outcome [10] | outcome [11] | outcome [12] | outcome [13] | outcome [14] | outcome [15] | outcome [16] | outcome [19]

CN[C@@H]1[C@H](O)[C@H](NC)[C@H]2O[C@@]3(O)C(=O)C[C@@H](C)O[C@H]3O[C@@H]2[C@H]1O
inactive: outcome [1] | outcome [2] | Potency [3] | outcome [4] | Potency [5] | fluorescence, relative to Rose Bengal [6] -0.0467% [at 18.6 µM] | fluorescence, % of fluorescein control [7] -0.162% [at 18.6 µM] | fluorescence, % of triamterene [8] -0.0174% [at 18.6 µM] | fluorescence, % of fluorescent control [9] 0.0398% [at 18.6 µM] | fluorescence, % of fluorescein [10] 0.0714% [at 18.6 µM] | fluorescence, % of fluorescent control [11] 0.0087% [at 18.6 µM] | activity change [12] 0.0093% [at 18.6 µM] | fluorescence, % of fluorescent control [13] 0.386% [at 18.6 µM] | fluorescence, % of Rose Bengal [14] 0.555% [at 18.6 µM] | fluorescence, % of fluorescein control [16] 0.0131% [at 18.6 µM] | fluorescence, % of fluorescent control [17] 0.0309% [at 18.6 µM] | Potency [18] | outcome [19]

CC(C)(c1ccc(Oc2ccc3c(c2)C(=O)OC3=O)cc1)c1ccc(Oc2ccc3c(c2)C(=O)OC3=O)cc1
inactive: outcome [1] | outcome [2] | Potency [3] | outcome [4] | Potency [5] | outcome [6] | outcome [7] | outcome [8] | outcome [9] | outcome [10] | outcome [11] | outcome [12] | outcome [13] | outcome [14] | outcome [15] | outcome [16] | outcome [17] | Potency [18] | outcome [19]

Cc1cccc(C(=O)O)c1[N+](=O)[O-]
inactive: outcome [1] | outcome [2] | Potency [3] | outcome [4] | outcome [6] | outcome [7] | outcome [8] | outcome [9] | outcome [10] | outcome [11] | outcome [12] | outcome [13] | outcome [14] | outcome [15] | outcome [17]

CNCc1ccccc1
inactive: outcome [1] | outcome [2] | Potency [3] | outcome [4] | Potency [5] | outcome [6] | outcome [7] | outcome [8] | outcome [9] | outcome [10] | outcome [11] | outcome [13] | outcome [14] | outcome [15] | outcome [16]
